# Compound activity as filed in PubChem BioAssay.
# KCNQ2 pot: enhances the rat KCNQ2 potassium channel. B-score at 10 µM. CHO-K1 KCNQ2, FluxOR thallium flux fluorescence; active compounds read high. O88943. 310,000 compounds, 0.54% hits. AID 2239;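 active = fluorescence ratio B-score at least 3 SD of library B-scores, with initial fluorescence B-score within 3 of them, cut at about 5.3 in these data; same plate scores as AID 2156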;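 also: B-score of peak minus minimum over baseline fluorescence ratio after K+ and Tl+ stimulus; positive B-score means potentiation of KCNQ2 with more thallium influx and brighter signal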
# Target sequence (O88943 whole entry, looked up): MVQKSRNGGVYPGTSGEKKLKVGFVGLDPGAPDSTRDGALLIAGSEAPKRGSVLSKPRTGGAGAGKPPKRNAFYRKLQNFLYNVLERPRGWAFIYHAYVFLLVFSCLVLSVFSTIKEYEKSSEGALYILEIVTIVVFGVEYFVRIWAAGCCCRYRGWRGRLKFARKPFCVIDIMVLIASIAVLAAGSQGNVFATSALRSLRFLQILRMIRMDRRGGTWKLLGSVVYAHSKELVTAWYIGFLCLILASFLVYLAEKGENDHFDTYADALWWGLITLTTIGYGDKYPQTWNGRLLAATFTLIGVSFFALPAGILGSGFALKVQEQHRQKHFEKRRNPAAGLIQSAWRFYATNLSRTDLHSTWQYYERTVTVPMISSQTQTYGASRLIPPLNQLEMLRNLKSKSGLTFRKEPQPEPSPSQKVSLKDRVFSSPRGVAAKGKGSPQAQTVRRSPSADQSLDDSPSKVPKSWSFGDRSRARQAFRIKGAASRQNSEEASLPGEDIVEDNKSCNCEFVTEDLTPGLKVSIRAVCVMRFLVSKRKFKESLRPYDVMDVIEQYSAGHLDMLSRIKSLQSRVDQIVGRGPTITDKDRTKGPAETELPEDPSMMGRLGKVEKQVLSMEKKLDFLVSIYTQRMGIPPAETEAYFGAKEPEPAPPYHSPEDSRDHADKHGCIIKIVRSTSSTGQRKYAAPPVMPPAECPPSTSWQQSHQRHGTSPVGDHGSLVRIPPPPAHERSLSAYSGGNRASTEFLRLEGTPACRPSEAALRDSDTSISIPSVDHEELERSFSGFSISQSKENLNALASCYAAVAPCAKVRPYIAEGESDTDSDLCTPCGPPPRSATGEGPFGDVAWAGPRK
# KCNQ2 block: inhibitors of rat KCNQ2 potassium channel. CHO-K1 KCNQ2, FluxOR thallium flux, 20 min; active compounds read low. 310,000 compounds, 1.1% hits. B-score at 10 µM. AID 2156;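 active = fluorescence ratio B-score at most minus 3 library SDs, with starting brightness B-score within 2 library SDs, cut at about -5.5 in these data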
# Starred values were filed as active, the others as inactive; i = inactive; . = no result given. Shown are actives, neighbours in structure and some others; about 1.6% of the full set was active somewhere.
SMILES,KCNQ2 pot,KCNQ2 block
O=C(C[n+]1cc(Br)cc(Br)c1)c1ccc(Cl)cc1,.,i
COc1ccc([N+](=O)[O-])cc1NC(=O)CSCc1ccc(Br)cc1,5.5*,i
COc1cc(NC(=O)C2CC(=O)N(CCc3ccc(F)cc3)C2)cc(OC)c1OC (configuration not stated),0.55,i
COc1ccc(NC(=O)CN(C)C(=O)/C=C/c2cn(-c3ccccc3)nc2-c2ccc(C)cc2)cc1,.,i
CS(=O)(=O)c1ccc(Cl)c(NC(=O)C2CCCN(C(=O)c3ccc(Cl)cc3)C2)c1 (configuration not stated),.,i
Fc1cccc(-c2cc3nc4c(c(N5CCC6(CC5)OCCO6)n3n2)CCCC4)c1,-6.6,-6.6*
Cc1nc2c(c(C)nn2-c2ccccc2)c(C)c1CCC(=O)Nc1ccc(CN2CCCC2)cc1,-6.1,-6.1*
O=C(N/N=C/c1cc(Br)ccc1O)c1ccccc1Cl,9.1*,i
Cc1[nH]c(=O)[nH]c(=O)c1S(=O)(=O)Nc1cccc([N+](=O)[O-])c1C,0.01,i
O=C(CCn1cnnn1)Nc1cccc(F)c1,0.55,i
CCN(CC)S(=O)(=O)c1cccc(C(=O)OCC(=O)Nc2ccccc2OC(F)F)c1,0.51,i
N=c1c2c3c(sc2ncn1Cc1ccco1)CCCCC3,0.74,i
CCOC(=O)c1c(NC(=S)Nc2ccc(C)cc2)sc2c1CCC2,0.01,i
COCCCn1c(SC(C)C(=O)NC2CC2)nc2ccccc2c1=O (configuration not stated),2.6,i
CCn1nc(C)c(C(=O)Nc2cc(Oc3cc(C)cc(C)c3)cc([N+](=O)[O-])c2)c1C,-5.6,-5.6*
O=C(Nc1cccc(Cl)c1)NC1CC2CCC1C2 (configuration not stated),4.3,i
CCc1ccc(CN2CCC(C(=O)Nc3ccc(Oc4ccccc4)nc3)CC2)o1,0.37,i
Cc1ccc(C)c(C(C)NC(=O)Cc2cccs2)c1 (configuration not stated),.,i
CC(=O)N1C(C(=O)O)Cc2c([nH]c3ccccc23)C1(C)C (configuration not stated),7.3*,i
Cc1ccc(NC(=O)COc2ccc(Br)cn2)cc1,.,i
COc1ccc(/C=N/NC(=O)c2cc3c(ccc4ccccc43)o2)cc1OC,0.7,i
Cc1c(C(=O)NCc2ccccc2)c(-c2ccccc2)nn1-c1ccccc1,-5.6,-5.6*
O=C(Cc1ccc(Cl)cc1)NCc1ccccc1Cl,.,i
O=C(/C=C/c1ccc(F)cc1)NCCCn1ccnc1,.,i
COc1cc(NC(=O)C2=C(N3CCOCC3)/C(=C\c3ccc(Cl)cc3Cl)CC2)cc(OC)c1OC,.,i
SMILES,KCNQ2 pot,KCNQ2 block
O=C(CCNC(=O)c1ccco1)Nc1ccc(Cl)c(C(F)(F)F)c1,1.4,i
Cn1c(NCc2cc(Br)ccc2O)nc2ccccc21,0.81,i
CCN(CC)S(=O)(=O)c1cccc(-c2nnc(SCC#N)n2Cc2ccccc2)c1,-5.7,-5.7*
C=CCN1C(=O)C(C)NC1=S (configuration not stated),.,i
CCc1ccccc1NC(=S)N(CCCN1CCOCC1)Cc1cccs1,0.25,i
COCCOC(=O)c1c(C)oc2ccc(O)c(CN3CCC(C)CC3)c12,0.11,i
COCc1cc(C)nc(SCC(=O)Nc2ccccc2C)c1C#N,0.69,i
CCOC(=O)C1=C(COCCN)NC(C)=C(C(=O)OC)C1c1ccccc1Cl (configuration not stated),.,i
CC(C)CC(C(=O)NC1CCCC1)N(Cc1cccs1)C(=O)c1snc(C(N)=O)c1N (configuration not stated),-5.7,-5.7*
O=C(COc1ccc2c3c(c(=O)oc2c1)CCC3)NCc1cccnc1,1.1,i
Cc1nc(=S)n(-c2ccccc2)[nH]1,.,i
CN(C)c1cccc(/C=C(\C#N)c2ccccc2)c1,-5.7,-5.7*
CCN(CC)C(=O)c1ccccc1NS(C)(=O)=O,0.66,i
Cc1ccc(N/C=C/C(=O)c2cccs2)cc1C,.,i
COc1ccc2c(c1)-c1c(ssc1=S)C(C)(C)N2C(=O)CSC1=NCCS1,.,i
O=[N+]([O-])c1cccc(/C=C/c2nc3ccc([N+](=O)[O-])cc3[nH]2)c1,-8.1,-8.1*
CC(=O)C1=C(C)N2CCN=C2S1,.,i
COc1ccc(C2N(C(=O)C(F)(F)F)C(C)CN2S(=O)(=O)c2ccc(C)cc2)cc1 (configuration not stated),.,i
O=C(c1cc(-c2cccnc2)nc2ccc(Cl)cc12)N1CCN(S(=O)(=O)c2cccs2)CC1,.,i
CCN(CC(=O)Nc1ccccc1C(F)(F)F)C(=O)c1oc2ccc(OC)cc2c1C,-6,-6*
Cc1ccc2c(c1)c1c3n2CCCNC3CCC1 (configuration not stated),.,i
CCn1cc(C(=O)OCC(=O)c2cc(C)n(-c3ccc(OC(F)F)cc3)c2C)c(=O)c2ccc(C)nc21,0.13,i
Cc1ccccc1-c1nc2ccccc2c(=O)n1/N=C/c1ccc([N+](=O)[O-])cc1,.,i
NS(=O)(=O)c1cccc(NC(=O)CCSc2ccc(Cl)cc2)c1,.,i
C[n+]1c2n(c3ccccc31)N=C(c1cc(C(C)(C)C)c(O)c(C(C)(C)C)c1)CS2,-6.6,-6.6*
SMILES,KCNQ2 pot,KCNQ2 block
O=C(NCCCN1CCCC1=O)c1cc(-c2cccnc2)nc2ccc(Cl)cc12,-6.5,-6.5*
COC(=O)c1c(NC(=O)C2CC2)sc(C(=O)Nc2ccccc2)c1C,.,i
COc1ccc(OC)c(Cc2nnc(CCC(=O)NC3C4CC5CC(C4)CC3C5)o2)c1 (configuration not stated),1.1,i
COCCn1c(C)cc(/C=C2/NC(=O)N(c3ccc(Cl)cc3)C2=O)c1C,1.3,i
Cc1ccc(C)c(OCC(=O)N/N=C/c2c(C)nn(-c3ccccc3)c2Cl)c1,-7.4,-7.4*
C1=C(CCNCC2CC2)CCCC1,1.2,i
Cc1ccc(OCc2nnc(SCC(=O)C(C)(C)C)n2Cc2ccco2)cc1,-7,-7*
C#CCNC(=O)C1=C[C@@H](c2ccc(Br)cc2)C[C@@H](OCc2ccc(CO)cc2)O1,.,i
Cc1nc2ccccc2c(=O)n1/N=C/c1ccco1,.,i
O=C(O)c1ccccc1NC(=S)NC(=O)c1sc2ccccc2c1Cl,0.83,i
Cc1ccc(S(=O)(=O)N2CCN(CC(=O)NC3CCCc4ccccc43)CC2)c(C)c1 (configuration not stated),-6.1,-6.1*
CN(C)/C=C(/C#N)C(=O)c1cccc(Oc2ccc(C(C)(C)C)cc2)c1,-7.8,-7.8*
COc1c(Cl)cc(-c2noc(C)c2C(=O)NCc2ccc3c(c2)OCO3)cc1Cl,14*,i
O=C(CN(Cc1ccco1)C(=O)c1cccc(Cl)c1)Nc1c(Cl)cc(Cl)cc1Cl,-5.7,-5.7*
COc1cc(/C=C2\SC(=S)N(NC(=O)c3ccccc3O)C2=O)ccc1O,.,i
Cc1ccc(N(C(=O)NC2CCCCC2)C2=NCCCCC2)cc1,-5.8,-5.8*
CCOc1ccc(S(=O)(=O)N2CCCC(C(=O)N3CCCC3)C2)cc1 (configuration not stated),.,i
CCc1cc(C(=O)c2ccc(Br)cc2)c(NC(=O)CN(CC)CC)s1,-5.7,-5.7*
